aSyn 5UTR act: Activators working through SNCA 5'UTR binding (MLPCN) | alpha-synuclein 5'UTR reporter, activators screen | 300,000 compounds, 7.1% hits | activity score, % (tested at 7.5 µM), hits read low; in the data active means activity score below about -60%
Active calls of the source: *. A selection follows.

SMILES	aSyn 5UTR act
CCn1cc([N+](=O)[O-])c(C(=O)Nc2nc3ccc(OC)cc3s2)n1	-84*
Cc1ccc(N2C(=O)c3ccccc3C2O)nc1 (stereo not drawn)	73
Cc1cccc(OCC(=O)Nc2ccc3c(c2)nc2n3CCOC2)c1	-69*
COc1ccc(NC(=O)c2ccc3c(c2)OCO3)cc1Cl	-145*
Cc1ccc(/C=N/N2CCN(c3ccccc3)CC2)cc1	-100*
O=C(c1ccccc1)c1ccc2nc(-c3ccc(NC(=O)c4ccccc4Br)cc3)[nH]c2c1	75
O=[N+]([O-])c1cccc(N/N=C/c2ccc(N3CCOCC3)cc2)c1	-225*
Clc1ccccc1CSc1ncn(-c2ccccc2)n1	-185*
O=C(Nc1ncc2c(n1)CC(c1ccco1)CC2=O)c1ccccc1 (stereo not drawn)	-72*
Cc1ccc(NC(=O)c2ccc(F)cc2)nc1	-107*
CCC(=O)NC(c1ccccc1OC)c1ccc2cccnc2c1O (stereo not drawn)	80
CCCCNC(=O)c1ccc(Cn2c(=S)[nH]c3c([nH]c4ccc(OC)cc43)c2=O)cc1	105
Cc1cc(N)n(-c2cc(C)c3ccccc3n2)n1	-118*
COc1ccccc1C(=O)Nc1ccc2c(C)cc(=O)oc2c1	-154*
CCCCn1c(SCC(=O)N2c3ccccc3CCc3ccccc32)nc2c1c(=O)n(C)c(=O)n2C	74
COc1ccccc1Nc1nc(C2(C)CCC(=O)O2)cs1 (stereo not drawn)	-106*
CCCCCNc1nc(-c2ccccc2)cs1	-169*
Cc1cc(NC(c2cccnc2)c2ccc3cccnc3c2O)no1 (stereo not drawn)	77
C=CCNS(=O)(=O)c1nc(C)c(Cl)c(C)c1C#N	-110*
CC(C)C[C@@H](CSc1ccc(Br)cc1)N1CCN(C)CCC1=O	-141*
COc1ccc2nc(N3CCN(C(=O)C4COc5ccccc5O4)CC3)sc2c1 (stereo not drawn)	-125*
CC(C)(C)c1ccc(C(=O)Nc2ccc(F)cc2)s1	-140*
COc1cccc(CNc2cccc3cccnc23)c1O	-88*
Cc1ccc(NC(=O)C(=O)NCC2CCCO2)cc1C (stereo not drawn)	-96*
Cc1nn(-c2cccc(C(F)(F)F)c2)c(Cl)c1/C=N/Nc1cccc(C(=O)O)c1	-108*
SMILES	aSyn 5UTR act
Cc1ccnc(Sc2ccc([N+](=O)[O-])cn2)n1	-72*
CN(C)CCC(=O)C(Cc1ccccc1)c1ccccc1 (stereo not drawn)	99
Cc1cc(/C=c2\sc3nc4ccccc4n3c2=O)c(C)n1-c1ccc(C(=O)O)cc1	-62*
CCOCc1nnc(NC(=O)c2ccc(OC)cc2)s1	-73*
Oc1ccccc1CNc1ccc2c(c1)OCCO2	-72*
Cc1ccc(-c2noc(CSc3nc(N)cc(N)n3)n2)cc1	-191*
CC(=O)c1cc(NC(=O)c2ccc(C)cc2)c(=O)oc1C	-117*
Cc1ccc2nc(-c3ccc(NC(=O)CN4C(=O)NC(C)(c5ccc(OC(F)F)cc5)C4=O)cc3)sc2c1 (stereo not drawn)	-136*
COc1ccc(/C=C/c2nc3ccccc3n2Cc2ccc(OC)c(OC)c2)cc1	-191*
Cc1ccc(NC(=S)NCCc2ccccc2)nc1	-99*
CCOC(=O)c1cccc(NC(=O)c2ccc(NC(=O)c3ccco3)cc2)c1	-67*
CCC(=O)Nc1cc(-c2cc3ccccc3oc2=O)ccc1OC	-98*
CC(=O)Nc1cc(NC(C)=O)c(N=Nc2ccccc2)cc1C	-89*
Oc1ccccc1N=Nc1ccccc1O	58
CNC(=O)c1c(Cl)cnn1-c1ccc(C)cc1	-151*
COc1ccc(Nc2ncnc3ccccc23)cc1	-152*
Cc1cccc(Nc2nnc(SC/C(O)=C(\C#N)c3nc4ccccc4[nH]3)s2)c1C	-63*
COc1ccc2c(c1)O/C(=C\c1ccco1)C2=O	-119*
Cc1cccc(N/C=C/c2onc(C)c2[N+](=O)[O-])c1	-156*
Cc1ccc(NC(=O)Nc2ccccc2)nc1	-119*
Fc1ccc(-c2nnc(Cc3ccc(Cl)cc3)o2)cc1	-86*
O=C(CSc1ccccn1)Nc1ccc2c(c1)OCCO2	-65*
Cc1cc(O)ccc1N/C=C/c1onc(C)c1[N+](=O)[O-]	-110*
Cc1ccccc1C(=O)/C(C#N)=N/Nc1c(C)n(C)n(-c2ccccc2)c1=O	79
CC(C)c1nnc(NC(=O)c2cc3ccccc3o2)s1	-135*
SMILES	aSyn 5UTR act
O=C(Nc1ccc2nsnc2c1)NC1CCCCC1	-197*
O=C(NCCc1ccccc1)c1ccc2nccnc2c1	63
O=C1NC2(CCCCC2)C(=O)N1/N=C/c1ccccc1Br	-81*
Cc1cccnc1NC(=O)Nc1cccc(Cl)c1	-186*
CC(=O)c1ccc(NC(=O)C2(c3ccccc3)CCOCC2)cc1	-118*
Cc1no[n+]([O-])c1COc1ccccc1/C=N/n1nnnc1N	-99*
O=C(N/N=C/c1ccccn1)c1ccccc1	-90*
CCOc1ccc(NC(=O)/C=C/c2ccccc2)c([N+](=O)[O-])c1	-147*
CC(=O)Nc1cccc2c1Cc1ccccc1-2	-159*
O=C(O)c1cc(NN=C2CCN(Cc3ccccc3)CC2)ccc1Cl	-202*
CC(=O)c1sc(-c2ccc(F)cc2F)nc1C	-75*
Cc1ccc(NC(=O)c2c(O)c3ccccc3n(C)c2=O)nc1	-98*
COC(=O)c1ccc(Sc2ccc(C)cc2)c(N)c1	-141*
Cc1cc(C)c2nc(SCC(=O)N3CC(=O)Nc4ccccc43)c(C#N)cc2c1	67
Cn1c(/C=C/c2ccc(Br)cc2)c([N+](=O)[O-])c(=O)n(C)c1=O	-199*
C/C(=N\NC(=O)c1c[nH]c2ccccc12)c1ccc(C)s1	-186*
CN(C)/C=C/C(=O)c1ccc(Oc2ccccc2)cc1	-136*
Cc1cc(NC(C)c2ccccc2)n2ncc(-c3ccccc3)c2n1 (stereo not drawn)	-83*
O=C(NCCc1c[nH]c2ccccc12)c1ccc(Cl)cc1	-221*
CC(C)c1ccc(/C=C/C(=O)NC(=S)Nc2ccc(CN3CCOCC3)cc2)cc1	-130*
O=C(CSc1ccc(-c2ccco2)nn1)c1ccccc1	-88*
c1ccc(SCc2cc(-c3ccccc3)no2)cc1	-143*
O=C(Nc1ccc(N2CCN(Cc3ccccc3)CC2)cc1)c1ccco1	-86*
CCOC(=O)c1cc(-c2ccc(N)cc2)sc1N	-76*
COc1cc(/C=C2\SC(=S)N(CCC(=O)N3CCCCC3)C2=O)cc(OC)c1OC	-95*
SMILES	aSyn 5UTR act
S=C(Nc1ccc(Br)cc1Cl)N1CCCC1	-91*
CC(=O)c1ccc(OCc2cc(C(=O)N3CC4C[C@@H]5CC3C[C@H](C4)C5)no2)cc1	-134*
COc1ccc(CNS(=O)(=O)c2cc3c(cc2C)N(C)CCO3)cc1	-65*
Cc1ccc(C2=NNC(C(O)C(O)C(O)C(C)O)S2)cc1 (stereo not drawn)	-87*
Cc1ccc(NC(=O)c2noc3c2CCC3)cc1C	-75*
COc1ccc2c(c1)O/C(=C\c1sccc1C)C2=O	-198*
CC1=NN(c2ccccc2)C(=O)/C1=C/c1cc2cc(C)ccc2nc1N1CCCCC1	-107*
Cc1ccc(COc2ccc(/C=N/O)cc2)cc1	-131*
CCCCOc1ccc(-c2ncc(Cl)cn2)cc1	-89*
CC(C)Nc1ccc(Nc2ccnc3cc4ccccc4cc23)cc1	99
CC(C)N(C(=O)CSc1ncnc2sc(-c3ccccc3)cc12)C(C)C	-88*
O=C(Nc1nc(-c2ccccc2)cs1)C1CCCO1 (stereo not drawn)	-66*
O=C(C1CCCN1S(=O)(=O)c1cccc2nsnc12)N1CCN(c2ccccc2)CC1 (stereo not drawn)	-63*

Screening data (PubChem)
